# Measured values: PubChem BioAssay (NCATS)
# “And” between values parts separate entries of the source, which are not always exact repeats. Equal entries are not always repeated. Records with an inconclusive call do not appear. Unmarked numbers belong to inactive results. The source made the active and inactive calls. The call rests on the fitted dose curve; in most records, active means well fitted curve in the direction sought with a large enough effect; inconclusive means small, poorly fitted or top-dose-only effect, or another doubt; inactive means no such curve, though single readings can be large; an effect the other way counts as inactive or inconclusive.
# Legend:
# [1] = system: HEK293; experiment: Cytotoxic Profiling of Annotated Libraries Using Quantitative High-Throughput Screening (AID 1296008); conditions: Five cell lines viability, CellTiter-Glo ATP luminescence, 48-72 h; max response: active compounds read low; further: nearly all actives have a fitted effect of over 60% in size
# Outline: (§1)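 Cells exposed to compounds for 48 or 72 hr at 37 degrees Celsius. Viability read as ATP-coupled luminescence with CellTiter-Glo after 10 min at room temperature.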
# [2] = system: HaCat; experiment: as above; conditions: Five cell lines viability, CellTiter-Glo ATP luminescence, 48-72 h; max response: active compounds read low
# Outline: as §1
# [3] = system: KB-3-1; experiment: as above; conditions: Five cell lines viability, CellTiter-Glo ATP luminescence, 48-72 h; max response: active compounds read low
# Outline: as §1
# [4] = system: HACAT; experiment: qHTS assay to identify novel small-molecules to repurpose for Merkel cell carcinoma treatment (AID 1296009); conditions: MCC and control cell lines, CellTiter-Glo viability, 72 h; series mostly up to 44.8 µM; further: nearly all actives have a fitted effect of over 60% in size
# Outline: (§2)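 CellTiter-Glo luminescence after 72 hr compound exposure at 37 degree celsius gave cell viability. Libraries NPC and MIPE were run as 8- and 11-point dose responses; RLUs normalized to DMSO (negative) and no-cell (cytotoxicity) controls.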
# [5] = system: MCC-13; experiment: as above; conditions: MCC and control cell lines, CellTiter-Glo viability, 72 h; series mostly up to 46 µM
# Outline: as §2
# [6] = system: MCC-26; experiment: as above; conditions: MCC and control cell lines, CellTiter-Glo viability, 72 h; series mostly up to 46 µM
# Outline: as §2
# [7] = system: WaGa; experiment: as above; conditions: MCC and control cell lines, CellTiter-Glo viability, 72 h; series mostly up to 46 µM
# Outline: as §2
# [8] = system: C33A; experiment: Primary qHTS to identify gynecologic anti-cancer compounds using libraries of approved drugs and bioactive compounds (AID 1345084); conditions: Gynecologic cancer cell panel viability, ATPlite luminescence, 48 h; series mostly up to 57.5 µM; further: nearly all actives have a fitted effect of over 55% in size
# Outline: (§3)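 Five-concentration response, 48 h; readout is ATP-driven luciferase luminescence.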
# [9] = system: CAOV3; experiment: as above; conditions: Gynecologic cancer cell panel viability, ATPlite luminescence, 48 h; series mostly up to 57.5 µM
# Outline: as §3
# [10] = system: CASKI; experiment: as above; conditions: Gynecologic cancer cell panel viability, ATPlite luminescence, 48 h; series mostly up to 57.5 µM
# Outline: as §3
# [11] = system: NIH3T3; experiment: Cytotoxic Profiling of Annotated Libraries Using Quantitative High-Throughput Screening (AID 1296008); conditions: Five cell lines viability, CellTiter-Glo ATP luminescence, 48-72 h; max response: active compounds read low; further: nearly all actives have a fitted effect of over 60% in size
# Outline: as §1
# [12] = system: MKL-1; experiment: qHTS assay to identify novel small-molecules to repurpose for Merkel cell carcinoma treatment (AID 1296009); conditions: MCC and control cell lines, CellTiter-Glo viability, 72 h; series mostly up to 46 µM; further: nearly all actives have a fitted effect of over 60% in size
# Outline: as §2
# [13] = system: MKL-2; experiment: as above; conditions: MCC and control cell lines, CellTiter-Glo viability, 72 h; series mostly up to 46 µM
# Outline: as §2
# [14] = system: UISO; experiment: as above; conditions: MCC and control cell lines, CellTiter-Glo viability, 72 h; series mostly up to 46 µM
# Outline: as §2
# [15] = system: Es-2; experiment: Primary qHTS to identify gynecologic anti-cancer compounds using libraries of approved drugs and bioactive compounds (AID 1345084); conditions: Gynecologic cancer cell panel viability, ATPlite luminescence, 48 h; series mostly up to 57.5 µM; further: nearly all actives have a fitted effect of over 55% in size
# Outline: as §3
# [16] = system: HeLa; experiment: as above; conditions: Gynecologic cancer cell panel viability, ATPlite luminescence, 48 h; series mostly up to 57.5 µM
# Outline: as §3
# [17] = system: Hek293T; experiment: as above; conditions: Gynecologic cancer cell panel viability, ATPlite luminescence, 48 h, control line for the selectivity index; series mostly up to 57.5 µM
# Outline: as §3
# [18] = system: JEG-3; experiment: as above; conditions: Gynecologic cancer cell panel viability, ATPlite luminescence, 48 h; series mostly up to 57.5 µM
# Outline: as §3
# On the % scale 0 is the no-effect control and ±100 the full control effect; potency means the concentration at half of the fitted maximal effect.
structure (smiles),measurement,setting,value
COc1cccc(-c2ccc(NC(=O)C3=C(C(=O)O)CCC3)c(F)c2)c1,Potency,[1],7.43 µM (active) and 6.51 µM (active)
same,outcome,[2],inactive
same,max response,[3],-19.3%
same,Potency,[4],inactive
same,Potency,[5],inactive
same,Potency,[6],inactive
same,Potency,[7],23.5 µM (active)
same,Potency,[8],inactive
same,Potency,[9],inactive
same,Potency,[10],inactive
COc1cc(OC2CCN(C)CC2)ccc1Nc1ncc2c(n1)n(C1CCCC1)c(=O)n2C,Potency,[1],3.72 µM (active)
same,Potency,[2],13.2 µM (active)
same,Potency,[3],4.18 µM (active)
same,Potency,[11],18.7 µM (active)
same,Potency,[6],inactive
same,Potency,[7],23.5 µM (active)
CCS(=O)(=O)c1cccc(-c2cc(C(=O)NC3CCN(C)CC3)c(C)c3[nH]c4ncc(C)cc4c23)c1,Potency,[1],1.87 µM (active) and 2.02 µM (active)
same,Potency,[2],4.18 µM (active) and 1.61 µM (active)
same,Potency,[3],1.18 µM (active) and 904 nM (active)
same,Potency,[11],10.5 µM (active) and 5.7 µM (active)
same,Potency,[6],4.69 µM (active)
same,Potency,[12],0.132 µM (active)
same,Potency,[13],8.33 µM (active)
same,Potency,[14],2.35 µM (active)
same,Potency,[10],2.82 µM (active)
same,Potency,[15],12.6 µM (active)
same,Potency,[16],1.58 µM (active)
same,Potency,[17],12.6 µM (active)
same,Potency,[18],8.91 µM (active)
CC(=O)Nc1nc(C)c(-c2ccc(Cl)c(S(=O)(=O)NCCO)c2)s1,Potency,[1],4.18 µM (active) and 11.6 µM (active)
same,Potency,[2],6.51 µM (active)
same,Potency,[3],9.35 µM (active)
same,Potency,[11],3.32 µM (active) and 2.59 µM (active)
same,Potency,[7],5.9 µM (active)
same,Potency,[9],14.1 µM (active)
same,Potency,[10],12.6 µM (active)
same,Potency,[18],inactive
COc1ccc(C(=O)CC2(O)C(=O)Nc3c(Cl)ccc(Cl)c32)cc1 (configuration not stated),Potency,[1],2.64 µM (active)
same,Potency,[2],4.11 µM (active)
same,Potency,[3],3.72 µM (active) and 5.17 µM (active)
same,Potency,[11],9.35 µM (active) and 2.91 µM (active)
same,Potency,[14],5.26 µM (active)
same,Potency,[8],inactive
same,Potency,[16],14.1 µM (active)
CC(C)(C)c1cnc(CSc2cnc(NC(=O)C3CCNCC3)s2)o1,Potency,[1],0.418 µM (active)
same,Potency,[2],1.32 µM (active)
same,Potency,[3],0.332 µM (active)
same,Potency,[11],3.32 µM (active)
same,Potency,[14],0.743 µM (active)
O=C(Nc1cc(C(F)(F)F)cc(C(F)(F)F)c1)c1cc(Cl)ccc1O,Potency,[1],590 nM (active) and 1.16 µM (active)
same,Potency,[2],2.64 µM (active) and 2.91 µM (active)
same,Potency,[3],264 nM (active) and 731 nM (active)
same,Potency,[11],3.32 µM (active) and 5.8 µM (active)
same,Potency,[14],2.35 µM (active)
same,Potency,[8],3.16 µM (active)
same,Potency,[10],3.55 µM (active)
same,Potency,[15],5.01 µM (active)
same,Potency,[16],2.24 µM (active)
same,Potency,[17],2.51 µM (active)
CN(C)CC=CC(=O)Nc1cc2c(Nc3ccc(F)c(Cl)c3)ncnc2cc1O[C@H]1CCOC1,Potency,[1],1.32 µM (active)
same,max response,[2],-151%
same,Potency,[3],4.18 µM (active)
same,Potency,[11],3.72 µM (active)
same,Potency,[12],14.8 µM (active)
same,Potency,[13],5.26 µM (active)
same,Potency,[14],14.8 µM (active)
same,Potency,[7],14.8 µM (active)
